Laboratory results published in PubChem BioAssay (EPA / NIEHS).
Activity calls are given as the source filed them. The calls were made as follows: active = hit-call score of the fitted dose curve at least 0.9, where 1 is the maximum; inactive = score below 0.9.

Columns and labels:
[1] = ATG_GLI_CIS: Attagene CIS-FACTORIAL HepG2 Assay for human Zinc Finger Protein GLI1 (AID 2282945); conditions: HepG2, Attagene cis-factorial reporter mRNA, GLI element; actives raise or lower the signal
Method in brief: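 Transiently transfected HepG2 cells report endogenous transcription factor activity via cis-element-driven reporter units. After 24 h compound exposure, reporter mRNA was measured by RT-PCR with capillary electrophoresis; bidirectional fitting against DMSO baseline.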

[2] = ATG_ISRE_CIS: Attagene CIS-FACTORIAL HepG2 Assay for human Interferon Regulatory Factor 1 (IRF1) binding to an Interferon-Stimulated Response Element (ISRE) (AID 2282948); conditions: HepG2 ISRE cis-reporter (Attagene), mRNA transcription readout; actives raise or lower the signal
Method in brief: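 Quantitation relies on labelled RT-PCR fragments separated by capillary electrophoresis. Human HepG2 cells bearing cis-promoter reporter constructs were treated 24 h; DMSO served as baseline for bidirectional fitting.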

[3] = ATG_M_32_CIS: Attagene CIS-FACTORIAL HepG2 Assay for M32 Transcription Factor (Internal Marker) (AID 2282949); conditions: HepG2 Attagene cis-factorial M32 reporter, mRNA; actives raise or lower the signal;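 also: background control marker of the multiplexed CIS panel rather than a real target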
Method in brief: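 Internal background marker read-out: RT-PCR/capillary electrophoresis fluorescence of reporter transcripts from transiently transfected HepG2 cells after 24 h chemical exposure. Activity fitted bidirectionally relative to DMSO negative control.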

[4] = ATG_M_06_CIS: Attagene CIS-FACTORIAL HepG2 Assay for M06 Transcription Factor (Internal Marker) (AID 2282950); conditions: HepG2 Attagene CIS-FACTORIAL M06 internal marker reporter; actives raise or lower the signal
Method in brief: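 Read-out is fluorescence of labelled reporter cDNA fragments resolved by capillary electrophoresis after RT-PCR. Cells: HepG2 carrying transfected cis-promoter reporter units, treated 24 h. Gain or loss of signal fitted relative to DMSO.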

[5] = target: Hypoxia-inducible factor 1-alpha (Homo sapiens) (UniProt Q16665); assay: ATG_HIF1a_CIS: Attagene CIS-FACTORIAL HepG2 Assay for human Hypoxia Inducible Factor 1 (HIF1A) (AID 2282951); conditions: HepG2 Attagene cis-factorial HIF1a reporter transcription; actives raise or lower the signal
Method in brief: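 HepG2 cells transiently transfected with multiplexed cis-promoter reporter units; reporter mRNA read 24 h after dosing by RT-PCR, 6-FAM primer-extension labelling, HpaI digestion and capillary electrophoresis. Bidirectional fit versus DMSO baseline.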

[6] = target: Hepatocyte nuclear factor 6 (Homo sapiens) (UniProt Q9UBC0); assay: ATG_HNF6_CIS: Attagene CIS-FACTORIAL HepG2 Assay for human Hepatocyte Nuclear Factor 6 (HNF6) (AID 2282952); conditions: HepG2 Attagene cis-factorial HNF6 reporter transcription; actives raise or lower the signal
Method in brief: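 HepG2 cells transiently transfected with cis-element-driven multiple reporter transcription units, dosed 24 h; reporter mRNA quantified by RT-PCR, FAM primer extension, HpaI digestion and capillary electrophoresis; bidirectional fit versus DMSO baseline.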

[7] = target: Heat shock factor protein 1 (Homo sapiens) (UniProt Q00613); assay: ATG_HSE_CIS: Attagene CIS-FACTORIAL HepG2 Assay for human Heat Shock Transcription Factor 1 (HSE) (AID 2282953); conditions: HepG2 HSE cis-reporter, Attagene RNA transcription; actives raise or lower the signal
Method in brief: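 HepG2, transient MRTU transfection, cis-promoter reporters (endogenous TF activity). 24 h compound. RNA → oligo(dT) RT → PCR → 6-FAM primer extension → HpaI cut → CE. Bidirectional fit vs DMSO.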

[8] = ATG_MRE_CIS: Attagene CIS-FACTORIAL HepG2 Assay for human Metal Responsive Element (MRE) (AID 2282954); conditions: HepG2 MRE cis-reporter transcription, Attagene multiplex; actives raise or lower the signal
Method in brief: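 Fluorescent reporter fragments separated by capillary electrophoresis give mRNA induction for the MRE unit after 24 h treatment of transfected HepG2 cells. Endogenous transcription-factor activity is read; DMSO serves as negative control and baseline.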

Measured: outcome

Chain of Hypoxia-inducible factor 1-alpha (Homo sapiens) (Q16665 whole entry, looked up): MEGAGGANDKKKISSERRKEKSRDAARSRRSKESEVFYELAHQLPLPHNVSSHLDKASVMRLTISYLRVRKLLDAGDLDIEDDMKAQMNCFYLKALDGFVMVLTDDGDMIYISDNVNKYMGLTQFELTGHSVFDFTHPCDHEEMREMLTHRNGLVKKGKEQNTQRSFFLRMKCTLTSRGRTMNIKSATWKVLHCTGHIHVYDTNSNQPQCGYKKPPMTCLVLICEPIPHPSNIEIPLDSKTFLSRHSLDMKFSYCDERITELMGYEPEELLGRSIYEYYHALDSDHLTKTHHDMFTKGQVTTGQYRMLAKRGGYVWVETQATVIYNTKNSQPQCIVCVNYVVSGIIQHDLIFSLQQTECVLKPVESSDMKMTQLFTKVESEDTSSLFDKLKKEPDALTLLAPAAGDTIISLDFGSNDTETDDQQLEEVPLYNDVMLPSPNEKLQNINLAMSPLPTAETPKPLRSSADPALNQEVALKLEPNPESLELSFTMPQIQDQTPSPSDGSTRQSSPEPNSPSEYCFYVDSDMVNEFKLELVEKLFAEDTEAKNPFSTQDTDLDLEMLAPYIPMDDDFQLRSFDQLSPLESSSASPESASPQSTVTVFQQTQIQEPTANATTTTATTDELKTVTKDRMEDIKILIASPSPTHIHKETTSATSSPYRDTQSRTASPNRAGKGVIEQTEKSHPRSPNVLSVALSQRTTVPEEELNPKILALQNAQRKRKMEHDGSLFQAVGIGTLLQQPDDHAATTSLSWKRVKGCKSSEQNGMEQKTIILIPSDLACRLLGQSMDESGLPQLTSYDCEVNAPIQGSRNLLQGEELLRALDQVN
Chain of Heat shock factor protein 1 (Homo sapiens) (Q00613 whole entry, looked up): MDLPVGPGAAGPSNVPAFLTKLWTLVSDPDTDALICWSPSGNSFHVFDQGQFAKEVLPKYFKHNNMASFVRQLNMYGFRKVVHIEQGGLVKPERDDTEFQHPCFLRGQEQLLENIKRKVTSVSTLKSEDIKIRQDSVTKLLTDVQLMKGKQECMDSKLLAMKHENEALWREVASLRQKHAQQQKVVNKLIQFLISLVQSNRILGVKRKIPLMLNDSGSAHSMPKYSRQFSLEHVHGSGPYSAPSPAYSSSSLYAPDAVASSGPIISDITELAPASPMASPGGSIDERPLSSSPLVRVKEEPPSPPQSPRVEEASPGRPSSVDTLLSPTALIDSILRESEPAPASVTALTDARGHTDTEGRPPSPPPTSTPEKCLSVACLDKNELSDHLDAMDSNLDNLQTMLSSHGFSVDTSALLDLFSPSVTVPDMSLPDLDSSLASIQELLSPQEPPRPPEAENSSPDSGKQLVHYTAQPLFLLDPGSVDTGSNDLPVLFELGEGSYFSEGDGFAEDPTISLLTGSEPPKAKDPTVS
Chain of Hepatocyte nuclear factor 6 (Homo sapiens) (Q9UBC0 whole entry, looked up): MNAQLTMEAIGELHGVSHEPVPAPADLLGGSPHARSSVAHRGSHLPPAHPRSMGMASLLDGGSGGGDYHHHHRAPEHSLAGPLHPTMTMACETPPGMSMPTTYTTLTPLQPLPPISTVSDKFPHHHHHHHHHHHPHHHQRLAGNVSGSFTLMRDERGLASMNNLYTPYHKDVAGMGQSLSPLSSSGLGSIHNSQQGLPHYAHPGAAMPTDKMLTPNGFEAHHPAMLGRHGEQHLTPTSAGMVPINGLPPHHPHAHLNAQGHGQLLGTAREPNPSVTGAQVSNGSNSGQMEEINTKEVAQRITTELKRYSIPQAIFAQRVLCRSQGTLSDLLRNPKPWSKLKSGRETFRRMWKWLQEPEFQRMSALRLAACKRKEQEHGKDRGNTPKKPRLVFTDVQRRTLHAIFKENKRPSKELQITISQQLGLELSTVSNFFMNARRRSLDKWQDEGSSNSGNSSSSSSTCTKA

CN(C)C
inactive: all assays above
